# Assay results reported in PubChem BioAssay (NCATS).
# Records with an inconclusive call do not appear. A call without a number means that no potency is given here. Active and inactive are the calls of the source. Calls come from the whole dose curve; as a rule, active = well fitted inhibition curve with a large enough effect; inconclusive = small, poorly fitted or top-dose-only effect; inactive = flat fitted curve, though single readings scatter. Where a SMILES comes first, the peptide text is derived from it. [ ]: non-standard residue; d: D form. ξ: configuration not given here. ξPhe(βξ-Me) = CC(c1ccccc1)C(N)C(=O)O; GABA = NCCCC(=O)O
# Experiment: P-glycoprotein substrates identified in KB-8-5-11 adenocarcinoma cell line, qHTS therapeutic library screen (AID 1346987); note: nearly all actives have a fitted effect of over 65% in size
# Conditions: KB-8-5-11 (P-gp overexpressing) viability, CellTiter-Glo, 72 h; series mostly up to 44.5 µM
# Procedure, shortened: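 Compounds are pinned in dose-response onto KB-8-5-11 cells (500 cells/well, colchicine-free medium) and left 72 h at 37 degree C. CellTiter-Glo luminescence then yields AC50 values.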
# Potency is the fitted concentration of half-maximal effect.
SMILES,Potency,"activity change, negative = cytotoxicity"
CC1NC(=O)CCCNC(=O)C(Cc2c[nH]c3ccccc23)NC(=O)C(C)NC(=O)C(C(C)C)NC(=O)C(C(C)c2ccccc2)NC(=O)C(C(C)C)NC1=O (stereo not drawn) (cyclo([GABA]AV[ξPhe(βξ-Me)]VAW); configuration not given here),inactive,
C[S+](CC[C@H](N)C(=O)[O-])C[C@H]1O[C@@H](n2cnc3c(N)ncnc32)[C@H](O)[C@@H]1O (stereo partly specified),inactive,
CN1c2ccccc2C(=O)N2CCC3c4ccccc4NC3C21 (stereo unspecified),2.02 µM (active),
O=C(O)c1cc2cccc([N+](=O)[O-])c2[nH]1,inactive,
C[C@@]12CC[C@@H]3[C@@](CC[C@H]4[C@@]3(C)CCC[C@@]4(C)C(=O)O)(CC1=O)C2,inactive,
COc1c(/C=C/C(C)(C)O)ccc2c1C(=O)OCc1cc(C)cc(O)c1O2,inactive,
CO[C@H]1/C=C\O[C@@]2(C)Oc3c(C)c(O)c4c(O)c(c5c(nc6cc(C)ccn65)c4c3C2=O)NC(=O)/C(C)=C\C=C/[C@H](C)[C@H](O)[C@@H](C)[C@@H](O)[C@@H](C)[C@H](OC(C)=O)[C@@H]1C,inactive,
O=C(Nc1ccc(S(=O)(=O)Nc2ccccc2Cl)c(Cl)c1)c1ccccn1,inactive,
CC(C)C(N)C(=O)OCCOCn1cnc2c(=O)[nH]c(N)nc21 (stereo unspecified),inactive,
C=C(C(=O)OC)C1C(O)CC2(C)C(O)CCC(=O)C2C1O (stereo unspecified),inactive,
C=C(CCC1=C(C)[C@H]2[C@H](CC3[C@@H]4CC=C5C[C@@H](O)C[C@@H](O)[C@]5(C)C4[C@H](O)C[C@@]32C)O1)CO[C@@H]1O[C@H](CO)[C@@H](O)[C@H](O)[C@H]1O (stereo partly specified),1.53 µM (active),
Cc1cn(C2C=CC(CO)O2)c(=O)[nH]c1=O (stereo unspecified),inactive,
N#Cc1ccc(C(=O)N2CCC3(CC2)N=C(N)c2c(F)ccc(F)c2N3)cn1,inactive,
C/C=C/C=C/C(O)=C1\C(O)=C(C)C(=O)[C@@]2(C)OC(=O)[C@@](C)(NC(=O)/C=C/C(=O)O)[C@@H]12,inactive,
C=CC1(C)CC(OC(=O)/C(C)=C\COC(C)=O)C(C(=C)C(=O)O)C(O)C1C(=C)CO (stereo unspecified),inactive,
COc1ccc(F)cc1-c1cc(NC(=O)[C@@H]2CCCNC2)ncc1Cl,0.326 µM (active),

SMILES,Potency,"activity change, negative = cytotoxicity"
CCOCc1nc2c(N)nc3ccccc3c2n1CC(C)(C)O,inactive,
C=CC(C)(C)c1[nH]c2cc3c(cc2c1CC1NC(=O)C2CCCN2C1=O)C=CC(C)(C)O3 (stereo unspecified),inactive,
COc1ccc(CCO[C@@H]2CCCC[C@H]2N2CC[C@@H](O)C2)cc1OC,inactive,
COc1cc(Nc2nc3c(s2)CCCC3c2ccc(F)cc2)ccc1-n1cnc(C)c1 (stereo unspecified),20.6 µM (active),
CC1OC(OC2C(CO)OC(OCC3OC(OC(=O)C45CCC(C)(C)CC4C4=CCC6C7(C)CCC(OC8OC(CO)C(O)C(OC9OC(CO)C(O)C(O)C9O)C8O)C(C)(C)C7CCC6(C)C4(C)CC5)C(O)C(O)C3O)C(O)C2O)C(O)C(O)C1OC1OC(CO)C(O)C(O)C1O (stereo unspecified),,9.79% [at 9.29 µM] (inactive)
CCN(CC)CCN(Cc1ccc(-c2ccc(C(F)(F)F)cc2)cc1)C(=O)Cn1c(SCc2ccc(F)cc2)nc(=O)c2c1CCC2,18.4 µM (active),
CN(C)C/C=C/C(=O)Nc1cccc(C(=O)Nc2cccc(Nc3ncc(Cl)c(-c4c[nH]c5ccccc45)n3)c2)c1,13 µM (active),
CC(C)CCC(=O)CC1c2ccccc2C(=O)N1c1ccc2ccc(Cl)nc2n1 (stereo unspecified),inactive,
CN1CCC(Nc2nc(Nc3ccc(Oc4ccccc4)cc3)c3c(=O)[nH]cc(Br)c3n2)CC1,4.61 µM (active),
COc1cc(C(=O)OC[C@H]2O[C@@H](Oc3ccccc3/C=C/C(=O)O)[C@H](O)[C@@H](O)[C@@H]2O)cc(OC)c1OC,inactive,
COc1ccccc1Oc1ccc(N(Cc2cccnc2)S(=O)(=O)CC(F)(F)F)cc1,inactive,
C/C=C(\C)C(=O)OCC1OC(OC2OC(COC(=O)/C(C)=C/C)C(OC3OC(CO)C(OC(=O)/C(C)=C/C)C(OC(=O)/C(C)=C/C)C3O)C(O)C2O)C(O)C(O)C1OC1OC(CO)C(OC(=O)/C(C)=C/C)C(OC(=O)/C(C)=C/C)C1O (stereo unspecified),,8.2% [at 9.29 µM] (inactive)
CC(=O)C=C=C1C(C)(C)CC(O[C@@H]2O[C@H](CO)[C@@H](O)[C@H](O)[C@H]2O)CC1(C)O (stereo partly specified),inactive,
CC(C)c1cc(C(=O)N2CC[C@H](NC(=O)C3CC3)C2)n[nH]1,inactive,
CC(C)CCC1(O)C(=O)C(C)(C)C(O[C@@H]2O[C@H](CO)[C@@H](O)[C@H](O)[C@H]2O)C(C)(C)C1O (stereo partly specified),inactive,
